From PubChem BioAssay
Autophagy HCS: autophagy modulation, high-content screen; actives 0.98% (n = 190,000); MEF GFP-LC3 puncta imaging; test concentration mostly 10 µM; calls only at 10 µM (by protocol);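 active = percentage of spot-positive cells more than 3 SD above its plate mean, without a fluorescence outlier flag or 80% toxicity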;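 also: spot-positive cell cutoff set from DMSO-treated cells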
Insulin prom up: MIN6 insulin promoter up-regulation; MIN6 insulin promoter-GFP reporter, high-content imaging; active compounds read high; z-score at 5 µM; actives 0.3% (n = 190,000);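 active = z-score above 3 at 5 µM with at least 500 cells counted in the well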
eIF4E 4G PPI: inhibitors of eIF4E and eIF4G interaction in translation initiation; P63073+Q04637; TR-FRET eIF4E-eIF4GI(517-606) binding, 2 h; inhibition, % at 21.7 µM; actives 0.37% (n = 220,000); AID 782;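 active = inhibition above about 30%, limit read from the data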;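 also: 0% = full FRET control wells and 100% = background wells lacking eIF4GI fragment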
PERK inhibitor: inhibitors of human PERK kinase. Q9NZJ5. inhibition, % at 5.6 µM. CHO PERK-DD fusion, SEAP luminescence translation reporter. AID 1416. actives 0.17% (n = 220,000);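 active = inhibition above the mean inhibition of all tested compounds plus 3 SD, set separately per screening campaign, cut at about 2.9% in these data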;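 also: PERK kinase domain activated by AP20187 dimerizer at 100 nM; 0% = DMSO with dimerizer and 100% = rapamycin at 8.4 µM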
Insulin prom inh: TRM-6 insulin promoter activity inhibition | inhibition, % at 2 µM | AID 1273 | actives 0.9% (n = 130,000) | TRM-6 cells (human fetal islet line), insulin promoter-eGFP reporter, imaging; reporter expression induced with tamoxifen;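 active = inhibition above the mean plus 3 SD, with well images judged a real hit on visual review, cut at about 60% in these data, passing the limit was not always enough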
An asterisk follows results filed as active; i = inactive; ? = inconclusive; · = not tested or not shown; + = active, no number; [ ] = another dose, or the depositor's remark. Only some compounds are listed: those with a hit (about 2% of all), similar ones and a draw of the others.

SMILES | Autophagy HCS | Insulin prom up | eIF4E 4G PPI | PERK inhibitor | Insulin prom inh
COc1ccc2[nH]c(CN3CCC(CO)(CCOc4ccccc4)CC3)c(C)c2c1 | + | · | -1 | -1 | ·
CC1=NOC(=O)/C1=C\c1ccc(-c2cccc(Cl)c2)o1 | i | 0.7 | 2 | -1 | 6
O=C(O)CCC(=O)Nc1ccc(Cc2ccc(NC(=O)CCC(=O)O)cc2)cc1 | i | -0.1 | -3 | 0 | ·
Cc1nn(CCCC(=O)Nc2sc3c(c2C#N)CCC3)c(C)c1[N+](=O)[O-] | i | 0.27 | -9 | -2 | ·
O=C1CC(c2ccco2)CC(O)=C1C=Nc1cc(Cl)cc(Cl)c1 (centres undefined) | i | 0.42 | 52* | 2 | 45
COC(=O)c1ccc(S(=O)(=O)NCCSc2nnc3c4ccccc4n(C)c3n2)cc1 | i | -0.97 | -4 | 0 | ·
COc1ccc(OC)c(NC(=O)COC(=O)CN(C)S(=O)(=O)c2ccc(C)cc2)c1 | i | 0.15 | 16 | 1 | 23
N#Cc1cccnc1N1CCC(C(N)=O)CC1 | · | 0.18 | 3 | 1 | ·
CCOc1ccc(OCCCCn2ccnc2)cc1 | i | 3.5* | -3 | 1 | -15
CCCNC(=O)OCCC12CC3CC(CC(C3)C1)C2 | i | 0.06 | 2 | 1 | 69*
COC(=O)c1cc(=O)n(CCc2ccc(OC)cc2)c(=Nc2ccc(F)c(Cl)c2)s1 | i | -0.28 | -1 | 1 | ·
CCCOC(=S)Nc1ccccc1 | i | 0.41 | 9 | 1 | -36
O=Cc1c(Cl)nc2ccccn2c1=O | · | 0.73 | 13 | -1 | ·
COc1cccc(C(=O)N2CCOCC2)c1 | i | -1.2 | 5 | 1 | 65*
CCOC(=O)C1=C(c2ccccc2)NC(SCC(=O)Nc2ccc(C)cc2)=C(C#N)C1c1ccco1 (centres undefined) | i | -1.4 | 2 | 0 | 31
O=C(O)c1cccc(N/N=C/c2sc(N3CCOCC3)nc2-c2ccccc2)c1 | i | -0.3 | -1 | 1 | 47
CCOC(=O)N1CCN(CC(O)COCCC23CC4CC(CC(C4)C2)C3)CC1 (centres undefined) | i | -2 | -13 | -1 | 4
O=C1CSC(c2cccc([N+](=O)[O-])c2)N1c1ccccc1F (centres undefined) | i | -0.06 | -2 | 0 | ·
Cc1cccc(-n2c(O)c(C=Nc3ccccc3-c3n[nH]c(=S)[nH]c3=O)c3ccccc3c2=O)n1 | · | -1.1 | 50* | 0 | ·
CN1CCc2c(sc3c2C(=O)NC(c2cn(Cc4ccccc4)c4ccccc24)N3)C1 (centres undefined) | + | -2.1 | -16 | -1 | -130
c1ccc(-c2cnn3c(-c4ccccc4)c(-c4ccccc4)nc3n2)cc1 | ? | 17* | 5 | 1 | ·
CCCCCCOc1ccc(C(CC(N)=O)C(=O)O)cc1 (centres undefined) | i | 0.81 | -2 | 0 | 36
O=S(=O)(Nc1cc2nc3ccccc3nc2n1Cc1ccccc1)c1ccc(Cl)cc1 | + | · | 14 | 1 | ·
c1ccc(-c2csc3ncnc(NCCCN4CCOCC4)c23)cc1 | i | ? | -5 | -1 | 5
COc1ccccc1OCCc1nnc(N)s1 | i | -0.53 | 8 | 3.3* | ·
SMILES | Autophagy HCS | Insulin prom up | eIF4E 4G PPI | PERK inhibitor | Insulin prom inh
O=C(O)CCC(=O)Nc1ccc(S(=O)(=O)N2CCCC2)cc1 | i | 1.3 | -10 | -1 | ·
O=C(COC(=O)c1ccc(=O)[nH]c1)Nc1cccc(S(=O)(=O)N2CCOCC2)c1 | · | 0.14 | 7 | 2.9* | ·
O=C(Nc1ccccc1Cl)OCc1cncs1 | i | -1.2 | 5 | 2 | 67*
CCOc1ccc2c(c1)C(c1ccc(C)o1)=NNC(c1ccncc1)=N2 | + | 0.06 | 0 | 0 | ·
COc1cc(NC(=O)c2cccc(COCC(F)(F)C(F)F)c2)cc(OC)c1OC | i | -0.14 | 4 | 0 | ·
N#Cc1ccc(-c2csc(NC3=NCCCCC3)n2)cc1 | i | -0.29 | 53*[fluorescence artefact?] | -1 | 17
Cc1ccc(/C=C/c2ccc(=O)n(Cc3ccc(Cl)cc3Cl)n2)cc1 | i | 0.78 | -3 | 3.0* | -7
O=C(CSc1nc2ccccc2[nH]1)NCCN1CCCCC1 | i | · | 2 | 1 | -44
